Experimental data from PubChem BioAssay (NCATS).
Several values for one entry are separate records, joined by “and”; a condition that tells them apart may be missing. Equal values may be shown once. Results filed as inconclusive are left out. Activity calls are given as the source filed them. Unless noted, calls come from the whole dose curve; as a rule, active = well fitted curve in the direction sought with a large enough effect; inconclusive = small, poorly fitted or top-dose-only effect, or another doubt; inactive = no such curve, though single readings can be large; an effect the other way counts as inactive or inconclusive.

What was measured:
[1] = Primary qHTS for inhibitors of La Crosse Virus (LACV) - induced cell death in SH-SY5Y cells (AID 1508616);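 note: top concentration of the series differs between compounds; 0% = infected DMSO wells and 100% = uninfected DMSO wells; higher means more rescue of cells from virus-induced death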
Procedure, shortened: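 Screening measures cell viability in LACV-infected SH-SY5Y cultures. Compound was added before virus (0.01 MOI), and ATP was detected by luminescence 6 days later.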

[2] = target: Calcium and integrin-binding protein 1 (Homo sapiens) (UniProt Q99828); test: Primary qHTS for Identification of Calcium Integrin Binding Protein 1 (CIB1) Competitor (AID 1508620);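 note: GST tagged CIB1 binding a fluorescein labelled alphaIIb integrin peptide tracer; top concentration of the series differs between compounds; % is set by controls: 0 for no effect and ±100 for the full control effect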
Chain of Calcium and integrin-binding protein 1 (Homo sapiens) (Q99828 whole entry, looked up): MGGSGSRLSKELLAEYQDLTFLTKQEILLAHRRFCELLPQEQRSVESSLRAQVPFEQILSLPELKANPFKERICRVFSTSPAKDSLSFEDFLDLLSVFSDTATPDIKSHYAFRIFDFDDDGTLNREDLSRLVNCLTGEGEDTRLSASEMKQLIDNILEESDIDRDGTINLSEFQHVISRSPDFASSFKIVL
Procedure, shortened: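 Fluorescence polarization competition: CIB1-GST (1 uM final) preincubated with compound 15 min at room temperature, then FITC-labeled alphaIIb peptide (100 nM final) added for another 15 min. Polarization read at Ex 480/Em 540.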

[3] = Primary qHTS for small molecule stabilizers of the endoplasmic reticulum resident proteome: Secreted ER Calcium Modulated Protein (SERCaMP) assay (AID 1508630); note: % is set by controls: 0 for no effect and ±100 for the full control effect
Procedure, shortened: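 The SH-SY5Y reporter protocol was run at 3 concentrations up to 38.3 uM (primary) or 11 concentrations (follow-up): 16 h compound, 100 nM thapsigargin for 4 h, then extracellular luciferase luminescence.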

[4] = A High-Content qHTS Against Drug Library for the Identification of Small Molecules that Inhibit DYT1 Early Onset Primary Dystonia-Associated Cell Pathology (AID 1645839; calls by dose curve)
Procedure, shortened: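 Induced EGFP-delE TorsinA cells are imaged after 48 h of compound treatment. Punctate fusion-protein distribution gives the %pathology value, while nuclei counts flag toxicity. Wild-type EGFP-hTOR1A cells define the normal pattern.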

[5] = target: Cytochrome P450 2D6 (Homo sapiens) (UniProt P10635); test: Cytochrome P450 family 2 subfamily D member 6 (CYP2D6) small molecule antagonists: luciferase biochemical (cell-free) qHTS assay (AID 1645840; active = well fitted curve in the direction sought with a large enough effect in the repeat runs; an effect the other way counts as inactive or inconclusive; note: nearly all actives have a fitted effect of over 55% in size; note: potency is the fitted concentration of half-maximal effect)
Chain of Cytochrome P450 2D6 (Homo sapiens) (P10635 whole entry, looked up): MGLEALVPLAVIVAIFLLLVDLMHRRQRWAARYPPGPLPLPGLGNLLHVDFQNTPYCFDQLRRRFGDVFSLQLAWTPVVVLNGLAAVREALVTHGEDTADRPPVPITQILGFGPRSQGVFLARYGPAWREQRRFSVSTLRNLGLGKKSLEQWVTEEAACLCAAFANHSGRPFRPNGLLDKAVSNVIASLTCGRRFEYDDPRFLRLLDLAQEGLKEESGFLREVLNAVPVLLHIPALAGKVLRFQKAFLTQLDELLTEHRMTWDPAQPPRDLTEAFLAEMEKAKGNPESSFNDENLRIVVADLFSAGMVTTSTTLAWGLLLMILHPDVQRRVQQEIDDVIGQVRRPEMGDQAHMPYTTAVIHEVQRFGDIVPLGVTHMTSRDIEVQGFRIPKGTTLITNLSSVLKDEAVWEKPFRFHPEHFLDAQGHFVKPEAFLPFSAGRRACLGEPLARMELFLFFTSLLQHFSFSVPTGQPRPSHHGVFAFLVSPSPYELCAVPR
Procedure, shortened: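 P450-Glo CYP2D6 system: proluciferin substrate converted by enzyme to luciferin, read by luminescence proportional to activity. Enzyme-substrate mix with compound 10 min at room temperature, then NADPH regeneration 1 h before detection reagent.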

[6] = target: Cytochrome P450 2C9 (Homo sapiens) (UniProt P11712); test: Cytochrome P450 family 2 subfamily C member 9 (CYP2C9) small molecule antagonists: luciferase biochemical (cell-free) qHTS assay (AID 1645842; active = well fitted curve in the direction sought with a large enough effect in the repeat runs; an effect the other way counts as inactive or inconclusive; note: nearly all actives have a fitted effect of over 55% in size; note: potency is the fitted concentration of half-maximal effect)
Chain of Cytochrome P450 2C9 (Homo sapiens) (P11712 whole entry, looked up): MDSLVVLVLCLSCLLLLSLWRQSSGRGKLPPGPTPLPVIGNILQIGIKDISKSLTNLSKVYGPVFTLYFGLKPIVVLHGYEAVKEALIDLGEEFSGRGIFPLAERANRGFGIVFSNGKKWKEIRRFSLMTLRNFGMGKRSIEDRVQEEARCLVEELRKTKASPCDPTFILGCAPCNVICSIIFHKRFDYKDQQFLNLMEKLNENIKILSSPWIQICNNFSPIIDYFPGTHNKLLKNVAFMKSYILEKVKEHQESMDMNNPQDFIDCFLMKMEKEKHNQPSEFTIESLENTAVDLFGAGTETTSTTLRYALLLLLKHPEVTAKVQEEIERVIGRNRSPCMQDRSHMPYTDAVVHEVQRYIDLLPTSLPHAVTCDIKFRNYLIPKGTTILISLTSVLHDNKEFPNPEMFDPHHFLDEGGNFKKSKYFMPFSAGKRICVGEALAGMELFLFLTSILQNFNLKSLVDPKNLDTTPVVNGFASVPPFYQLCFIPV
Procedure, shortened: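 P450-Glo CYP2C9 system: proluciferin substrate with enzyme in mix containing 0.4% BSA, 10 min at room temperature, then NADPH regeneration solution added and incubated 1 h at 37C. Detection reagent stopped reaction; luminescence read after 20 min as RLU.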

[7] = Cytotoxicity counterscreen for inhibitors of SARS-CoV-2 cell entry (AID 1645845; calls by dose curve; note: nearly all actives have a fitted effect of over 50% in size)
Procedure, shortened: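 After a 15 min room-temperature ATPLite 1step step, luminescence reflected ATP remaining in HEK293-ACE2 cells exposed to compound for 1 h plus 48 h at 37 C, with percent activity set by cell and no-cell controls.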

[8] = Primary qHTS to identify inhibitors of SARS-CoV-2 cell entry (AID 1645846; calls by dose curve; note: nearly all actives have a fitted effect of over 45% in size; note: potency is the fitted concentration of half-maximal effect); conditions: activity change, negative = inhibition: at 57.1 µM (top of the series) unless noted
Procedure, shortened: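 HEK293 cells stably expressing human ACE2, pre-treated 1 h with compound, then infected with MLV particles pseudotyped with Wuhan-Hu-1 spike (C-terminal 19-aa truncation). Luciferase luminescence after 48 h at 37 °C, normalised to spike PP and bald PP.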

[9] = Primary qHTS for inhibitors of nuclear receptor binding SET domain protein 2 (NSD2) in an isogenic RCH-ACV NSD2 p.E1099K mutant (9B) (AID 1645876); note: nearly all actives have a fitted effect of over 70% in size; note: potency is the fitted concentration of half-maximal effect
[10] = Primary qHTS for inhibitors of nuclear receptor binding SET domain protein 2 (NSD2) in an RCH-ACV wild type WT cells (2C) (AID 1645877); note: nearly all actives have a fitted effect of over 70% in size; note: potency is the fitted concentration of half-maximal effect
[11] = Counterscreen qHTS for small molecule stabilizers of the endoplasmic reticulum resident proteome: GLuc-NoTag assay (AID 1508627); note: potency is the fitted concentration of half-maximal effect;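 for activity change, negative = inhibition: 0% = thapsigargin alone and -100% = DMSO vehicle control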
Procedure, shortened: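 Secreted GLuc lacking the SERCaMP modification is measured in SH-SY5Y cells exposed to compound for 19 h and then to thapsigargin (100 nM, 4 h) to deplete ER calcium; hits retested at 11 concentrations, up to 76.6 uM.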

[12] = Confirmatory qHTS for small molecule stabilizers of the endoplasmic reticulum resident proteome: Secreted ER Calcium Modulated Protein (SERCaMP) assay (AID 1508628); note: nearly all actives have a fitted effect of over 40% in size; note: potency is the fitted concentration of half-maximal effect
Procedure, shortened: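 GLuc-SERCaMP-expressing SH-SY5Y cells, pretreated 16 h with compound, are challenged with thapsigargin to empty ER calcium stores; after 4 h, coelenterazine is added directly to the medium and luminescence is imaged.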

[13] = Cell Viability qHTS for small molecule stabilizers of the endoplasmic reticulum resident proteome (AID 1508629); conditions: cell viability counter-screen, 100 nM thapsigargin for final 4 h;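 note: human SH-SY5Y neuroblastoma cells carrying the GLuc-SERCaMP reporter; compound exposure about 46 h in total before the viability read; % is set by controls: 0 for no effect and ±100 for the full control effect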
[14] = target: Cytochrome P450 3A4 (Homo sapiens) (UniProt P08684); test: Cytochrome P450 family 3 subfamily A member 4 (CYP3A4) small molecule antagonists: luciferase qHTS assay (AID 1645841; active = well fitted curve in the direction sought with a large enough effect in the repeat runs; an effect the other way counts as inactive or inconclusive; note: nearly all actives have a fitted effect of over 45% in size)
Chain of Cytochrome P450 3A4 (Homo sapiens) (P08684 whole entry, looked up): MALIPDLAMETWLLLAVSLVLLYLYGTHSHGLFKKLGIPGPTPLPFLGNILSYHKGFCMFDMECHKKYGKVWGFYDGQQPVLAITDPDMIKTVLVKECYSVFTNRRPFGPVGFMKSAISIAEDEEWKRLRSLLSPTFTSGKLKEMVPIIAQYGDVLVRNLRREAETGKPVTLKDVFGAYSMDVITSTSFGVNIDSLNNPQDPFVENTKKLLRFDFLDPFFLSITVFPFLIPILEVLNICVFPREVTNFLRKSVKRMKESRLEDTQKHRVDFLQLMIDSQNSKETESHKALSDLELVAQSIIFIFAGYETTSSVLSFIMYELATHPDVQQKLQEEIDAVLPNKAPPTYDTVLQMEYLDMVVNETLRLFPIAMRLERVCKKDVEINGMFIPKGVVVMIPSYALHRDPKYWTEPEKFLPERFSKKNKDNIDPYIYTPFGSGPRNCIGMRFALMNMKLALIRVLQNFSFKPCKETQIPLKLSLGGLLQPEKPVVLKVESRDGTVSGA
Procedure, shortened: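 P450-Glo CYP3A4 enzyme with proluciferin substrate was preincubated with DMSO-dissolved compounds for 10 min at room temperature. NADPH regeneration solution started a 1 h reaction. Detection reagent stopped it, and luminescence was read after 20 min.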

[15] = target: Calcium and integrin-binding protein 1 (Homo sapiens) (UniProt Q99828); test: Validation qHTS for Identification of Calcium Integrin Binding protein 1 (CIB1) Competitor (AID 1508618); note: % is set by controls: 0 for no effect and ±100 for the full control effect
Procedure, shortened: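 Displacement of FITC-alphaIIb peptide (100 nM) from CIB1-GST (1 uM) is monitored by polarization in quantitative HTS format; buffer carries 5 mM CaCl2 and 125 mM NaCl at pH 7.4, incubations are at room temperature.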

Papain (Carica papaya) = Papain (Carica papaya) (UniProt P00784); test: Primary qHTS assay for inhibitors of the protease papain (AID 1645873)
Chain of Papain (Carica papaya) (P00784 whole entry, looked up): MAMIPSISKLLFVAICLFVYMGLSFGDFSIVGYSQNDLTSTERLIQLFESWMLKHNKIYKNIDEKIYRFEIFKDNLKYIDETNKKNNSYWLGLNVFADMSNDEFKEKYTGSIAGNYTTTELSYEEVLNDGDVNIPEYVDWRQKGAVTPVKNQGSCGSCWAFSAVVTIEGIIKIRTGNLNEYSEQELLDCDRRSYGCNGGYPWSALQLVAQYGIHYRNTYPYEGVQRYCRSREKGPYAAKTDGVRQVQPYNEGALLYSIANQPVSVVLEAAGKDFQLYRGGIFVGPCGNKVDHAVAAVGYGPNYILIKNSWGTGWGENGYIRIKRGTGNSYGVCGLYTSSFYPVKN

CCCCCCCCC(=O)NCc1ccc(O)c(OC)c1
4.35%: activity change, negative = inhibition [8]
inactive: outcome [1] | Potency [2] | outcome [3] | outcome [4] | Potency [7] | Potency [9] | Potency [10]
active: Potency [5] 13.8 µM | Potency [6] 0.692 µM

CCCC[N+]1(C)[C@@H]2CC(OC(=O)[C@H](CO)c3ccccc3)C[C@H]1[C@@H]1O[C@@H]12 (stereo partly specified)
-15.6%: activity change, negative = inhibition [8]
inactive: outcome [1] | Potency [2] | Potency [11] | Potency [12] | outcome [4] | Potency [6] | Potency [7] | Potency [9] | Potency [10]
active: Potency [5] 2.75 µM

NC(=O)OCCCc1ccccc1
inactive: outcome [1] | Potency [2] | Potency [11] | Potency [12] | max response [13] 1.15% | outcome [4] | Potency [5] | Potency [14] | Potency [6] | Potency [7] | Potency [8] | Potency [9] | Potency [10]

CC(C)=CCN1CC[C@@]2(C)c3cc(O)ccc3C[C@@H]1[C@@H]2C
inactive: outcome [1] | Potency [2] | Potency [11] | max response [13] -7.58% | outcome [4] | Potency [6]
active: Potency [12] 28.2 µM | Potency [5] 0.176 µM | Potency [9] 18.9 µM | Potency [10] 11.9 µM

CCCN(CCC)CCc1c[nH]c2ccccc12
inactive: outcome [1] | Potency [2] | outcome [3] | outcome [4] | Potency [14] | Potency [6]
active: Potency [5] 0.394 µM

CC(CC(C(N)=O)(c1ccccc1)c1ccccc1)N(C)C (stereo unspecified)
inactive: outcome [1] | Potency [2] | outcome [3] | outcome [4] | Potency [6] | Potency [7] | Potency [9] | Potency [10]
active: Potency [5] 7.76 µM
-7.18%: activity change, negative = inhibition [8]

NC1(c2ccccc2)CCCCC1
active: Potency [12] 56.2 µM | Potency [5] 28 µM | Potency [9] 17.1 µM | Potency [10] 24.1 µM
inactive: outcome [1] | Potency [2] | Potency [11] | outcome [4] | Potency [6]

CCCC(C)C1(CC)C(=O)N=C(S)NC1=O (stereo unspecified)
active: Potency [6] 15.5 µM
inactive: outcome [1] | Potency [2] | outcome [3] | outcome [4] | Potency [5]

O=C1NCN(c2ccccc2)C12CCN(CCCOc1ccc(F)cc1)CC2
active: Potency [11] 8.91 µM | Potency [12] 2.51 µM and 3.16 µM | Potency [5] 0.347 µM | Potency [9] 6.68 µM | Potency [10] 7.5 µM
inactive: outcome [1] | Potency [2] | max response [13] -6.39% | Potency [6]

CCOC(=O)c1cncn1C(C)c1ccccc1 (stereo unspecified)
inactive: outcome [1] | Potency [2] | outcome [3] | outcome [4] | Potency [5] | Potency [7] | Potency [8] | Potency [9] | Potency [10]
active: Potency [6] 11 µM

C[C@@H]1C[C@@H]([C@H](O)CC2CC(=O)NC(=O)C2)C(=O)[C@@H](C)C1
active: Potency [11] 1.58 µM and 1.12 µM | Potency [12] 0.224 µM | Potency [8] 2.51 µM | Potency [9] 211 nM and 296 nM | Potency [10] 188 nM and 296 nM
inactive: outcome [1] | Potency [2]

CNC(C)Cc1ccc2c(c1)OCO2 (stereo unspecified)
inactive: outcome [1] | Potency [2] | outcome [3] | outcome [4] | Potency [6]
active: Potency [5] 0.693 µM

C[N+]1(C)[C@@H]2CC[C@H]1CC(OC(=O)C(CO)c1ccccc1)C2 (stereo partly specified)
inactive: outcome [1] | Potency [2] | outcome [3] | outcome [4] | Potency [5] | Potency [6] | Potency [7] | Potency [8] | Potency [9] | Potency [10]

CN(C)CCc1c[nH]c2ccccc12
inactive: outcome [1] | Potency [2] | outcome [3] | outcome [4] | Potency [14] | Potency [6] | Potency [9] | Potency [10]
active: Potency [5] 62.8 µM

CCC(=O)OC1(c2ccccc2)CCN(C)CC1
active: Potency [5] 37.5 µM
inactive: outcome [1] | Potency [2] | Potency [11] | outcome [4] | Potency [6] | Potency [9] | Potency [10]

COC(=O)C1=CCCN(C)C1
inactive: outcome [1] | outcome [15] | Potency [2] | outcome [3] | outcome [4] | Potency [5] | Potency [6] | outcome (Papain (Carica papaya)) | Potency [9] | Potency [10]

CCOP(=S)(OCC)O/N=C(\C#N)c1ccccc1
inactive: outcome [1] | Potency [2] | outcome [3] | outcome [4]
active: Potency [5] 13.8 µM | Potency [6] 2.19 µM

CN1[C@@H]2CC[C@H]1CC(OC(=O)c1cc(Cl)cc(Cl)c1)C2 (stereo partly specified)
active: Potency [5] 0.0436 µM
inactive: outcome [1] | Potency [2] | Potency [11] | Potency [12] | max response [13] -1.72% | Potency [6] | Potency [9]

CC[C@H](O)C(C[C@H](C)N(C)C)(c1ccccc1)c1ccccc1
inactive: outcome [1] | Potency [2] | Potency [9] | Potency [10]
active: Potency [12] 50.1 µM

ClCCCN1CCN(c2cccc(Cl)c2)CC1
inactive: outcome [1] | Potency [2] | outcome [3] | outcome [4] | Potency [14] | Potency [9]
active: Potency [5] 1.1 µM

COc1ccc2[nH]cc(CCN(C(C)C)C(C)C)c2c1
inactive: outcome [1] | Potency [2] | outcome [3] | outcome [4] | Potency [6]
active: Potency [5] 3.25 µM

CC(Cc1ccccc1)NCCCCl (stereo unspecified)
active: Potency [5] 1.23 µM
inactive: outcome [1] | Potency [2] | outcome [3] | outcome [4] | Potency [6] | Potency [7]

C[C@H]1CNCCc2ccc(Cl)cc21
active: Potency [5] 1.95 µM
inactive: outcome [1] | Potency [2] | outcome [3] | outcome [4] | Potency [14] | Potency [6] | Potency [9]

CC(C)(C)OC(=O)c1ncn2c1[C@@H]1CCCN1C(=O)c1c(Br)cccc1-2
inactive: outcome [1] | Potency [2] | outcome [3] | outcome [4] | Potency [5]
active: Potency [6] 4.36 µM

C[C@]12C=CC(=O)C=C1CC[C@@H]1[C@@H]2CC[C@@]2(C)[C@H]1CC[C@]2(C)O
inactive: outcome [1] | Potency [2] | outcome [3] | outcome [4] | Potency [5] | Potency [14] | Potency [6]
active: Potency [9] 23.7 µM
